In the supplement of paper PMC6607015:
Structures can show the parent of a compound that is named as a salt.

Columns and labels:
Conditions in all cases: compound concentration in added solution (µM; 5 µl added to 20 µl cells): 10; 18 h
A431 [1] = assay: LBPA endosome anti-LBPA integrated intensity (sum per cell), Z-score; higher = more LBPA staining
In short: (§1)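 Duplicate 384-well imaging plates were prepared with 5 µl of 10 µM compound solution per well, and 3,500 HeLa MZ or A431 cells in 20 µl were added on top. Following 18 h of incubation and fixation in 4% PFA, cells received 6C4 anti-LBPA antibody, filipin, propidium iodide and CellTracker green. Four images per well at 20× were segmented in MetaXpress to yield per-cell integrated LBPA or filipin intensity, whole-cell or within LBPA endosomes. These intensities are reported as Z-scores normalised in AcuityXpress.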

HeLa MZ [2] = assay: as above
In short: as §1

A431 [3] = assay: whole-cell filipin (free cholesterol) integrated intensity, Z-score; higher = more cholesterol staining
In short: as §1

HeLa MZ [4] = assay: as above
In short: as §1

A431 [5] = assay: filipin (cholesterol) integrated intensity within LBPA endosomes, Z-score; higher = more cholesterol in LBPA endosomes
In short: as §1

HeLa MZ [6] = assay: as above
In short: as §1

| SMILES | LBPA endosome anti-LBPA integrated intensity (z-score) (A431 [1]) | LBPA endosome anti-LBPA integrated intensity (z-score) (HeLa MZ [2]) | whole-cell filipin (z-score) (A431 [3]) | whole-cell filipin (z-score) (HeLa MZ [4]) | filipin (z-score) (A431 [5]) | filipin (z-score) (HeLa MZ [6]) |
| --- | --- | --- | --- | --- | --- | --- |
| CO/N=C(\C(=O)N[C@@H]1C(=O)N2C(C(=O)O)=C(COC(C)=O)CS[C@H]12)c1csc(N)n1 [Cefotaxime sodium salt] | -0.36 | -0.201 | -0.822 | -0.63 | -0.554 | -0.583 |
| CC(N)CCCC(C)(C)O (configuration not stated) [Heptaminol hydrochloride] | -0.451 | -1.1 | -0.647 | -0.285 | -0.442 | -0.477 |
| COc1c(O[C@@H]2O[C@H](CO)[C@@H](O)[C@H](O)[C@H]2O)cc2c(c1OC)-c1ccc(SC)c(=O)cc1[C@@H](NC(C)=O)CC2 [Thiocolchicoside] | -0.551 | -0.233 | -0.589 | -0.789 | -0.477 | -0.471 |
| CC(=O)O[C@H]1C[C@@H]2CC[C@@H]3[C@H](CC[C@@]4(C)[C@H]3C[C@H]([N+]3(C)CCCCC3)[C@@H]4OC(C)=O)[C@@]2(C)C[C@@H]1N1CCCCC1 [Vecuronium bromide] | -0.413 | 0.00655 | 0.0669 | -0.181 | -0.445 | -0.215 |
| CCCc1nn(C)c2c(=O)[nH]c(-c3cc(S(=O)(=O)N4CCN(C)CC4)ccc3OCC)nc12 [Sildenafil] | -0.41 | -0.61 | -0.134 | -0.0955 | -0.415 | -0.257 |
| CNc1ncnc2c1ncn2[C@@H]1O[C@H](CO)[C@@H](O)[C@H]1O [N6-methyladenosine] | -0.364 | 0.218 | -0.443 | 0.122 | -0.45 | -0.43 |
| CC(=O)O[C@]1(C(C)=O)CC[C@H]2[C@@H]3C=C(C)C4=CC(=O)CC[C@@H]4[C@H]3CC[C@@]21C [Nomegestrol acetate] | 0.292 | 0.691 | 1.29 | 1.28 | 0.654 | 0.778 |
| CN1CCN(C2=Nc3cc(Cl)ccc3Nc3ccccc32)CC1 [Clozapine] | 1.19 | 2.46 | 0.629 | -0.114 | 0.781 | 1.4 |
| C[C@H]1c2cccc(O)c2C(=O)C2=C(O)[C@]3(O)C(=O)C(C(N)=O)=C(O)[C@@H](N(C)C)[C@@H]3[C@@H](O)[C@@H]21 [Doxycycline hydrochloride] | -0.633 | -1.71 | -0.0102 | -0.552 | -0.531 | -0.743 |
| COCCOC(=O)C1=C(C)NC(C)=C(C(=O)OC/C=C/c2ccccc2)C1c1cccc([N+](=O)[O-])c1 (configuration not stated) [Cilnidipine] | 0.601 | 0.589 | 1.38 | -0.377 | 0.591 | 0.579 |
| CC(=O)OCC(=O)[C@@]1(OC(C)=O)[C@@H](C)C[C@H]2[C@@H]3C[C@H](F)C4=CC(=O)C=C[C@]4(C)[C@@]3(F)[C@@H](O)C[C@@]21C [Diflorasone Diacetate] | -0.283 | -0.262 | -0.254 | -0.816 | -0.354 | -0.539 |
| CC(=O)Nc1c(I)c(C(=O)N[C@H]2C(O)O[C@H](CO)[C@@H](O)[C@@H]2O)c(I)c(N(C)C(C)=O)c1I (some centres not stated) [Metrizamide] | -0.495 | -0.295 | -0.527 | -0.9 | -0.561 | -0.597 |
| CC1(C)O[C@@H]2[C@@H](CO[C@@]3(COS(N)(=O)=O)OC(C)(C)O[C@@H]23)O1 [Topiramate] | -0.482 | -0.13 | -0.0917 | -0.317 | -0.419 | -0.514 |
| NC1CCN(c2c(F)cc3c(=O)c(C(=O)O)cn(C4CC4)c3c2Cl)C1 (configuration not stated) [Clinafloxacin] | -0.36 | 0.512 | -0.328 | -0.333 | -0.437 | -0.286 |
| CC(C)(C)NC(=O)[C@H]1CC[C@H]2[C@@H]3CC[C@H]4NC(=O)C=C[C@]4(C)[C@H]3CC[C@]12C [Finasteride] | -0.353 | -0.576 | 0.536 | 0.274 | -0.256 | -0.306 |
| COc1cc2nc(N(C)CCCNC(=O)C3CCCO3)nc(N)c2cc1OC (configuration not stated) [Alfuzosin hydrochloride] | 1.37 | 1.11 | -0.35 | -0.351 | 0.00526 | 0.128 |
| CC(C)(Oc1ccc(CCNC(=O)c2ccc(Cl)cc2)cc1)C(=O)O [Bezafibrate] | -0.429 | -0.597 | -0.437 | -0.728 | -0.456 | -0.612 |
| OC(Cn1cncn1)(Cn1cncn1)c1ccc(F)cc1F [Fluconazole] | -0.239 | 0.69 | -0.0365 | 0.704 | -0.366 | -0.348 |
| C[n+]1ccccc1/C=N/O [Pralidoxime chloride] | -0.559 | -0.678 | -0.432 | -0.212 | -0.503 | -0.574 |
| c1ccc2c(c1)CCCC2C1=NCCN1 (configuration not stated) [Tetrahydrozoline hydrochloride] | -0.429 | 1.07 | -0.35 | 0.315 | -0.366 | 0.0856 |
| CCC[C@@H]1C[C@@H](C(=O)N[C@@H]([C@H]2O[C@H](SC)[C@H](O)[C@@H](O)[C@H]2O)[C@@H](C)O)N(C)C1 [Lincomycin hydrochloride] | -0.565 | -0.696 | -0.903 | -1.08 | -0.504 | -0.682 |

| SMILES | LBPA endosome anti-LBPA integrated intensity (z-score) (A431 [1]) | LBPA endosome anti-LBPA integrated intensity (z-score) (HeLa MZ [2]) | whole-cell filipin (z-score) (A431 [3]) | whole-cell filipin (z-score) (HeLa MZ [4]) | filipin (z-score) (A431 [5]) | filipin (z-score) (HeLa MZ [6]) |
| --- | --- | --- | --- | --- | --- | --- |
| CC(C(=O)O)c1ccc(C(=O)c2ccccc2)s1 (configuration not stated) [Tiaprofenic acid] | -0.52 | -0.291 | -0.49 | 0.105 | -0.443 | -0.426 |
| CCn1cc(C(=O)O)c(=O)c2cnc(N3CCNCC3)nc21 [Pipemidic acid] | -0.522 | 0.188 | -0.242 | 0.338 | -0.361 | -0.281 |
| NC(=O)OCC(O)COc1ccc(Cl)cc1 (configuration not stated) [Chlorphensin carbamate] | -0.6 | -2.23 | -1.05 | -0.894 | -0.514 | -0.697 |
| Cc1oncc1C(=O)Nc1ccc(C(F)(F)F)cc1 [Leflunomide] | -0.572 | -0.48 | -0.143 | -0.573 | -0.693 | -0.555 |
| CCCCC(O)c1ccccc1 (configuration not stated) [Fenipentol] | -0.545 | -0.11 | -0.922 | -0.426 | -0.553 | -0.613 |
| CCN(CC)CCNC(=O)c1cc(Br)c(N)cc1OC [Bromopride] | -0.305 | 0.899 | -0.269 | 0.199 | -0.333 | 0.158 |
| COc1cc(-c2ccc(=O)[nH]n2)ccc1OC(F)F [Zardaverine] | -0.319 | 0.0365 | 0.286 | 0.356 | -0.298 | -0.332 |
| C/C(=C(\CCOP(=O)(O)O)SC(=O)c1ccccc1)N(C=O)Cc1cnc(C)nc1N [Benfotiamine] | -0.532 | -0.653 | -0.469 | -0.157 | -0.411 | -0.31 |
| CN[C@@H]1[C@H](O[C@H]2[C@H](O[C@H]3[C@H](O)[C@@H](O)[C@H](N=C(N)N)[C@@H](O)[C@@H]3N=C(N)N)O[C@@H](C)[C@]2(O)C=O)O[C@@H](CO)[C@H](O)[C@H]1O [Streptomycin sulfate] | -0.673 | -1.38 | -0.979 | -0.78 | -0.577 | -0.576 |
| C#C[C@]1(O)CC[C@H]2[C@@H]3CCC4=CCCC[C@@H]4[C@H]3CC[C@@]21C [Lynestrenol] | -0.602 | -1.13 | -1.14 | -0.677 | -0.563 | -0.697 |
| CNS(=O)(=O)Cc1ccc2[nH]cc(CCN(C)C)c2c1 [Sumatriptan succinate] | -0.406 | 0.265 | -0.574 | -0.339 | -0.423 | -0.484 |
| CSc1ccc2c(c1)C(N1CCN(C)CC1)Cc1ccccc1S2 (configuration not stated) [Methiothepin maleate] | 3.25 | 1.9 | 0.963 | 0.218 | 3 | 2.66 |
| CCOC(=O)C1=C(COCCN)NC(C)=C(C(=O)OC)C1c1ccccc1Cl (configuration not stated) [Amlodipine] | 1.97 | 0.223 | 0.774 | 0.736 | 2.32 | 1.8 |
| CC(=O)NCCCS(=O)(=O)O [Acamprosate calcium] | -0.335 | 0.472 | -0.555 | -0.465 | -0.407 | -0.547 |
| Cc1onc(-c2c(Cl)cccc2Cl)c1C(=O)N[C@@H]1C(=O)N2[C@@H]1SC(C)(C)[C@@H]2C(=O)O [Dicloxacillin sodium salt hydrate] | -0.319 | -0.38 | -0.616 | -0.567 | -0.395 | -0.582 |
| O=C(O)c1cc(/N=N/c2ccc(S(=O)(=O)Nc3ccccn3)cc2)ccc1O [Sulfasalazine] | -0.338 | 0.849 | 0.0767 | 1.46 | -0.515 | -0.277 |
| O=C1C(CC[S+]([O-])c2ccccc2)C(=O)N(c2ccccc2)N1c1ccccc1 (configuration not stated) [Sulfinpyrazone] | -0.368 | 0.025 | 0.303 | -0.59 | -0.319 | -0.446 |
| CCOC(=O)c1ccc(N)cc1 [Benzocaine] | -0.607 | -1.32 | -0.4 | -0.36 | -0.613 | -0.643 |
| CC(=O)c1ccc2c(c1)N(CCCN(C)C)c1ccccc1S2 [Acetopromazine maleate salt] | 1.92 | 2.14 | 0.736 | -0.149 | 1.18 | 1.7 |
| CC(=O)Nc1ccc(O)cc1 [Acetaminophen] | -0.388 | 0.0073 | -0.156 | -0.518 | -0.48 | -0.412 |
| CC1(C)S[C@@H]2[C@H](NC(=O)Cc3ccccc3)C(=O)N2[C@H]1C(=O)O [Benzathine benzylpenicillin] | -0.419 | 0.43 | 0.0117 | 0.113 | -0.376 | -0.279 |
